Each structure is given as a SMILES string. Values joined by “and” are separate entries in the source; they are usually repeats but may differ in a detail not shown here. Identical values can stand only once. Results filed as inconclusive are left out. A structure can be active in one record and inactive in another. Active and inactive are the calls of the source. How the source made its calls: active means hit-call score of the fitted dose curve at least 0.9, where 1 is the maximum; inconclusive means response in the unintended direction; inactive means score below 0.9.

One may read the AC50 as the concentration giving half of the maximal activity seen.

Sequence of Cellular tumor antigen p53 (Homo sapiens) (P04637 whole entry, looked up, the tested form may be a part): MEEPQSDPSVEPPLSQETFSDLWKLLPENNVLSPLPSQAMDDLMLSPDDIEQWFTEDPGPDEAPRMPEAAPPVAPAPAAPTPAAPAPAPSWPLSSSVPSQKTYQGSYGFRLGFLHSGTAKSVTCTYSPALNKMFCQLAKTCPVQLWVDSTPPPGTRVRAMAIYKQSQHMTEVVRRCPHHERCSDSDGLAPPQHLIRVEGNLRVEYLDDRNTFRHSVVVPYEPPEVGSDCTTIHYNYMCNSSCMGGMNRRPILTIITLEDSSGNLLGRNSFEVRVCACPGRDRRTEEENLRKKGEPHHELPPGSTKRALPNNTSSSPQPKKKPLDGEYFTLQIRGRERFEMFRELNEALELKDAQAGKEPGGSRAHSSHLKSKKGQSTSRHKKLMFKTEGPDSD

The experiment addresses Cellular tumor antigen p53 (Homo sapiens) (UniProt P04637). In words: TOX21_p53_BLA_p2_ratio: Tox21 HCT-116 p53 Agonism Beta-lactamase Assay, Ratio, Phase 2 (AID 2283592). From the text:
TOX21_p53_BLA_p2 is a cell-based, single-readout assay that uses HCT116, a human intestinal cell line, […] in a 1536-well plate.TOX21_p53_BLA_p2_ratio is an assay readout measuring reporter gene via receptor activity and designed using inducible reporter (beta lactamase induction) detected with GAL4 b-lactamase reporter gene. The signal is derived from the ratio of cleaved (ch2) to uncleaved (ch1) reporter gene substrate used as the measure of target activity.Data from the assay component TOX21_p53_BLA_p2_ratio was analyzed into 1 assay endpoint. This assay endpoint, TOX21_p53_BLA_p2_ratio, was analyzed in the positive analysis fitting direction relative to DMSO as the negative control and baseline of activity. Using a type of inducible reporter, gain-of-signal activity can be used to understand changes in the reporter gene as they relate to the gene TP53. Furthermore, this assay endpoint can be referred to as a primary readout, because this assay has produced multiple assay endpoints and this ratio serves a reporter gene function to understand target activity. To generalize the intended target to other relatable targets, this assay endpoint is annotated to the DNA binding intended target family, where the subfamily is tumor suppressor.
Thawing Method: Place 14 mL of pre-warmed thaw medium into a 15 mL of conical tub. Remove the vial of cells to be thawed from liquid nitrogen and thaw rapidly by placing at 37C in a water bath with gentle agitation for 1-2 minutes. Decontaminate the vial by wiping with 70% ethanol before opening in a biological safety cabinet. Transfer the vial contents drop-wise into 14 mL of thaw medium in a sterile 15-mL conical tub. Centrifuge cells at 900 rpm for 4 minutes and resuspend in thaw medium. Transfer contents to the T75 tissue culture flask containing Thaw Medium and place flask in a humidified 37C/5% CO2 incubator. Switch to growth medium at first passage.Propagation Method: Aspirate medium, rinse once in DPBS, add 0.25% Trypsin/EDTA and swirl to coat the cell evenly. Add an equal volume of Growth Medium to inactivate Trypsin after 2-3 minutes incubation at 37C. Centrifuge cells at 900 rpm for 4 minutes and resuspend in growth medium. Cell should be passage or fed at least twice a week.Assay Protocol: Harvest cells from culture in growth medium and resuspend in assay medium. 2.2 Dispense 4000 cells/5 uL/well into 1536-well black/clear bottom plates using a Multidrop dispenser. After the cells were incubated at 37C for 5 hours, 23 nL of compounds dissolved in DMSO were transferred to the assay plate by a PinTool resulting in a 217-fold dilution. Incubate the plates for 16 hours at 37C, 5% CO2. Add 1 uL of 6X LiveBLAzer FRET B/G (CCF4-AM) Substrate Mixture to each well using a BioRAPTR dispenser and incubate the plates at room temperature for 2 hours. Measure fluorescence intensity at 460 and 530 nm emission and 405 nm excitation by an Envision detector. Data is expressed as the ratio of 460nm/530nm emissions. Add 4 uL of Cell-titer Glo to each well using BioRAPTR and incubate the plates at room temperature for 2 hours. Measure fluorescence intensity by a VewLux plate reader.
Turning to `Cc1ccc(-c2ccccc2)cc1`, the outcome was inactive.

Take `Cc1[nH]c(=O)c(C#N)cc1-c1ccncc1`: the result was inactive. With `COC(C)(C)CCO`, the outcome was inactive. For `Brc1ccc(Br)c(Br)c1`, the result was inactive. As for `[Cl][Au]([Cl])[Cl]`, the AC50 was 74.1 µM (active).

On to `CCc1cc(Cc2cc(CC)cc(C(C)(C)C)c2O)c(O)c(C(C)(C)C)c1`, for which the AC50 is 14.9 µM (active). `CC(C)OCCO`: the outcome was inactive. Regarding `COc1cc(CCC(C)=O)ccc1O`, the outcome was inactive.

`O=C(CC(=O)c1ccccc1)c1ccccc1`: the outcome was inactive.

For `Cc1cc(CCC(=O)OCCOCCOCCOC(=O)CCc2cc(C)c(O)c(C(C)(C)C)c2)cc(C(C)(C)C)c1O`, the result was inactive. Take `CSc1c(Cl)c(Cl)c(Cl)c(Cl)c1Cl`: the outcome was inactive.

In the case of `O=CN1CCOCC1`, the outcome was inactive. Regarding `IC(I)I`, the outcome was inactive. On to `C=C(CC(=O)O)C(=O)O`, for which the result was inactive. In the case of `CCC(C)=O`, the outcome was inactive. As for `O=C(O)c1ccc(O)cc1`, the outcome was inactive. Turning to `O=C(CS)OCCOC(=O)CS`, the AC50 was 42.9 µM (active).

Take `CC(C)CCCCCCCCCCCCCCC(=O)O`: the result was inactive. `CC(C)(CO)[C@@H](O)C(=O)NCCC(=O)O`: the result was inactive.

Take `CCCSc1ccc2nc(NC(=O)OC)[nH]c2c1`: the concentration at half-maximal activity (AC50) is 336 nM (active) and 247 nM (active). Take `COc1ccccc1[N+](=O)[O-]`: the result was inactive. Regarding `OCc1cccc(Oc2ccccc2)c1`, the result was inactive.

For the molecule `CC(=O)NCCO`, the outcome was inactive. `CCCCCCCC(=O)OCCCCCC`: the outcome was inactive. Turning to `CC(C)=CCCC(C)CCOC=O` (stereo not given), the outcome was inactive. As to `CCCCCC(C=O)=Cc1ccccc1`, the result was inactive. The same measure, in the same setting: under `CCC(Cl)C(Cl)C(Cl)CC(Cl)C(Cl)C(C)Cl` (stereo not given) stands “inactive”.

On to `CCc1cc(C(C)(C)C)c(O)c(C(C)(C)C)c1`, for which the outcome was inactive. Take `CCCCC(CC)C(=O)OC(C)C` (stereo not given): the outcome was inactive.

Regarding `CCc1ccc(O)cc1`, the outcome was inactive. Same read-out and setting: then `CCCCC1CCC(O)CC1` (stereo not given), with “inactive”. Turning to `N[C@@H](Cc1cc(I)c(Oc2cc(I)c(O)c(I)c2)c(I)c1)C(=O)O`, the outcome was inactive and the AC50 was 43.6 µM (active). Consider `CC1(C)C2=CCCC(C)(C)[C@]23CC[C@H]1C3`, for which the result was inactive.

As for `CN(C)CCOC(C)(c1ccccc1)c1ccccn1` (stereo not given), the result was inactive. On to `C=C(C)CNCC`, for which the outcome was inactive. Regarding `OCC(O)c1ccccc1` (stereo not given), the result was inactive. `CC(=O)c1ccccn1`: the result was inactive. `CCCCC1(COC(=O)CCC(=O)O)C(=O)N(c2ccccc2)N(c2ccccc2)C1=O`: the outcome was inactive. Take `CC(C=O)Cc1ccc(C(C)(C)C)cc1` (stereo not given): the outcome was inactive.

Values taken from PubChem BioAssay (EPA / NIEHS).
